These results are taken from PubChem BioAssay AID1359 (The Scripps Research Institute Molecular Screening Center, 2008).

Where “and” joins values, the source holds several entries; their conditions need not be identical. Identical values can stand only once. In all, about 220,000 compounds went through this assay and about 970 (0.44%) were called active. Many of the other results were omitted from the sample, so actives are more common in it than they were. Unmarked numbers belong to inactive results. No stated cut-off is given here; in the data, active means activation above about 27%; inactive means the rest.

The target of the test is Neuropeptide Y receptor type 2 (Homo sapiens) (UniProt P49146). Briefly: NPY-Y2 potentiators or agonists, primary screen, cell-based (AID 1359).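 Further: cells stimulated with NPY near EC25 plus isoproterenol at EC100; 0% = vehicle plus submaximal agonist and 100% = vehicle plus saturating agonist.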 To be noted: cells expressing NPY-Y2, potentiator/agonist read-out; at 3.6 µM; stronger effect = higher value.
Sequence of Neuropeptide Y receptor type 2 (Homo sapiens) (P49146 whole entry, looked up): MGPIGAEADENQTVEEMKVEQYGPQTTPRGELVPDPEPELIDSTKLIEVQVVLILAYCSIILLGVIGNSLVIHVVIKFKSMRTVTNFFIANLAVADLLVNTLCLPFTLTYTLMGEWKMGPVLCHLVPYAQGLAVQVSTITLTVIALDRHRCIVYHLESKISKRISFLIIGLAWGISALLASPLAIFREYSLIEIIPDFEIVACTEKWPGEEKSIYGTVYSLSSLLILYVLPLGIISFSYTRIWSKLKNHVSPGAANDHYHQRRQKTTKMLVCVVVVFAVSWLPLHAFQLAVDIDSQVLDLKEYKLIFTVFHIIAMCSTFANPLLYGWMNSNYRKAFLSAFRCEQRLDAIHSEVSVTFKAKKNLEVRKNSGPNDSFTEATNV
In the case of `CCOC(=O)C(Sc1ncc(C#N)c(N)n1)C(C)C` (centres undefined), the activation was 41.9% (active).

With `O=C(Nc1nncs1)c1ccccc1NS(=O)(=O)c1cccs1`, the activation is -3.36%.

Regarding `Cc1ccc(NC(=O)O/N=C/c2cccc([N+](=O)[O-])c2)cc1`, the activation was -2.02%.

On to `CCc1c(C)sc(NC(=O)c2cccs2)c1C(N)=O`, for which the activation is 18%.

For `Cc1nccn1CC(=O)N/N=C/c1ccc(O)c(O)c1`, the activation is -13.1%.

Consider `O=C(Nc1cccc(S(=O)(=O)Nc2ccc(Cl)cc2)c1)c1ccc2c(c1)OCCO2`, for which the activation was 35% (active).

`Cc1cc(C)cc(OCC(=O)NCc2cc(C)nc3ccccc23)c1`: the activation is -3.92%.

For `Cc1ccc(-c2c[n+](=O)c3c(n2[O-])CCC3)cc1`, the activation is -8.75%.

For the molecule `CC(=O)Nc1ccccc1OC(C)C(=O)N1CCC(C)CC1` (centres undefined), the activation is -7.73%.

Regarding `Cc1ccccc1Nc1c(-c2ccccc2)nc2ncccn12`, the activation is 22.6%.

In the case of `COc1ccc(CN2CCN(Cc3cn(C)nc3-c3ccccc3)CC2CCO)c(C)c1C` (centres undefined), the activation is -18%.

Consider `Cc1nn(-c2ccccc2)c(C)c1/C=C/C(=O)OC(C)C(N)=O` (centres undefined), for which the activation is -0.33%.

For the molecule `NC(=O)C1(N2CCCCC2)CCN(C(=S)Nc2ccc(Cl)cc2)CC1`, the activation is 4.89%.

Turning to `O=C(Cn1nnc(N2CCCCC2)n1)c1ccc(Cl)c(Cl)c1`, the activation was 19%.

As to `CC(C)COP(=O)(c1ccc(N(C)C)cc1)C(Nc1ccccc1)c1cccnc1` (centres undefined), the activation is 4.54%.

Turning to `COc1ccc(/C(C)=N/Nc2cc(C(F)(F)F)ccc2Cl)c(OC)c1`, the activation was -10.5%.

Regarding `Cc1cccc(C)c1Nc1c(-c2ccccc2O)nc2ncccn12`, the activation was 56.5% (active).

With `CCN(CC)CC(=O)c1c[nH]c2ccc(OC)cc12`, the activation is 0.4%.

On to `O=C(O)/C=C\C(=O)Nc1ccc(OCc2ccccc2)cc1`, for which the activation is -1.76%.

Turning to `Cc1cc(C(=O)N/N=C/c2ccc(O)c([N+](=O)[O-])c2)c(C)n1-c1ccc(F)cc1`, the activation is 3.14%.

Regarding `O=C1c2ccccc2C(=O)c2c1cccc2N1CCN(CCO)CC1`, the activation was 7.55%.

On to `CC(=O)N(CCCN(C)C)c1nc2ccc(C)cc2s1`, for which the activation is -1.74%.

For the molecule `NC(=O)CCC(NS(=O)(=O)c1ccc(Cl)cc1)C(=O)NCc1ccccc1Cl` (centres undefined), the activation is 10%.

Take `O=C(COC(=O)c1ccc[nH]c1=O)Nc1ccc2c(c1)OC(F)(F)O2`: the activation was -11.7%.

For the molecule `Cc1ccc(NS(=O)(=O)c2cccs2)cc1S(=O)(=O)N1CCCCCC1`, the activation was 3.99%.

On to `CCOc1ccc(NC(=O)c2ccccc2NS(C)(=O)=O)cc1`, for which the activation was 2.32%.

With `OC(c1ccccc1)c1nccn1Cc1ccccc1` (centres undefined), the activation is 3.61%.

As for `CC1(C)CC(=O)C(N=Nc2c(F)cccc2F)=C(O)C1`, the activation is 19.3%.

On to `O=C(N1CCCCC1)N1CCN(C(=O)N2CCCCC2)CC1`, for which the activation is -11.1%.

Take `CC1CN(/C=C/C(=O)C(F)(F)F)CC(C)O1` (centres undefined): the activation was -5.05%.

Regarding `COc1cc([N+](=O)[O-])ccc1NC(=S)N1CCN(c2ccccn2)CC1`, the activation is -7.19%.

Turning to `Cc1nn(-c2ccc([N+](=O)[O-])cc2)c(N)c1-c1ccccc1`, the activation is 8.55%.

For `CCCCOc1ccc(-c2ncc(C(=O)OCC)c(N)n2)cc1`, the activation was -4.83%.

As to `CCOC(=O)/C(=C\c1ccc([N+](=O)[O-])cc1)C(=O)c1cc(C(C)=O)c(Nc2ccccc2)s1`, the activation is -2.39%.

Turning to `CC(CCc1ccccc1)NCC(O)c1cccc([N+](=O)[O-])c1` (centres undefined), the activation was 87.1% (active).

Take `C/C=C/C=C/C(=O)OCC(=O)Nc1ccc(Cl)cc1`: the activation is -15.7%.

For the molecule `O=C(CCC(=O)NNc1nc2ccccc2c2nc(-c3ccccc3)nn12)NCCCN1CCCC1=O`, the activation was -1.14%.

For `CC(C)(C)n1ncc2c(=O)n(Cc3ccc(Cl)cc3)cnc21`, the activation is -23.4%.

For `COc1cccc(NC(=S)NC(=O)c2c(Cl)c(C)nn2C)c1`, the activation was -1.69%.

With `O=C(Nc1ccccc1)Nc1ccc(C(F)(F)F)cn1`, the activation is 4.92%.

Regarding `COc1ccc(C(C[N+](=O)[O-])n2nc(C)cc2C)cc1` (centres undefined), the activation is 12.3%.

For the molecule `CC(=O)c1c(C)[nH]c(C(=O)COC(=O)c2cccc(S(=O)(=O)N(C)c3ccccc3)c2)c1C`, the activation is 10.4%.

For `Cc1cccc(NC(=O)C(C)N2C(=O)C3C4CC(C(Br)C4Br)C3C2=O)c1` (centres undefined), the activation was 33.6% (active).

Take `C#CCOCCOCCOCCNc1nc(N2CCN(C(=O)[C@H](CCC(=O)O)n3cc(C(N)CO)nn3)CC2)nc(N2CCN(C(=O)[C@H](Cc3ccc(O)cc3)n3cc(C(N)[C@H](C)CC)nn3)CC2)n1` (some centres undefined): the activation is -0.84%.

For `Cc1ccccc1-n1nnc2c(=O)oc3ccccc3c21`, the activation is 32.7% (active).

On to `C/C(=C\c1ccco1)CN1CCC(N2CCC(C(=O)N3CCOCC3)CC2)CC1`, for which the activation is -15.1%.

As to `Oc1c(Cl)cc(Cl)c(Cl)c1Cc1c(O)c(Cl)cc(Cl)c1Cl`, the activation is 56.1% (active).

With `COc1ccc(C(=O)C2CCCN(Cc3ccc4nonc4c3)C2)c(C)c1` (centres undefined), the activation was -20.8%.

As for `COc1ccc(C)cc1NC(=O)Nc1ccccc1SC`, the activation was -22.3%.

Consider `COc1ccccc1NC(=S)N1CCC(NC(=O)C23CC4CC(CC(C4)C2)C3)CC1`, for which the activation was 1.71%.

On to `CC(C)OP(=O)(OC(C)C)C(Nc1ccccc1)c1cccc([N+](=O)[O-])c1` (centres undefined), for which the activation is -1.74%.

Turning to `C/C(=N\NC(=O)C(N)=O)c1ccc2c(c1)OCCO2`, the activation was -7.65%.

As for `O=C1c2ccccc2C(=O)c2c1cccc2N1CCN(Cc2ccccc2)CC1`, the activation is 48.8% (active).

Regarding `COc1ccc(N2C(=O)C(CC(=O)Nc3ccc(F)cc3)N(CCc3cccs3)C2=O)cc1` (centres undefined), the activation was 4.57%.

Regarding `O=c1c2c3c(sc2n(CCN2CCCC2)c(=O)n1Cc1ccccc1)CCCCC3`, the activation was -17.9%.

Take `CC(C)(O)C#Cc1ccc(C(=O)N2CCC(C(N)=O)(N3CCCCC3)CC2)cc1`: the activation is 14.8%.

Regarding `COc1ccc2c(-c3ccccc3)cc(SCC(=O)N(C)C3CCS(=O)(=O)C3)nc2c1` (centres undefined), the activation was 6.98%.

With `Nc1c(-c2cccc(Cl)c2)cnn1-c1cccc([N+](=O)[O-])c1`, the activation is 43.3% (active).

As to `CC(C)OCCCNC(=S)N1CCC(C(=O)c2ccc3c(c2)OCCO3)CC1`, the activation was -6.61%.

In the case of `CCCCNC(=S)N/N=C1\CCCCc2ccccc21`, the activation was 2.42%.

Consider `O=C(Nc1ccc(Cl)cn1)c1ccc2c(c1)OCCO2`, for which the activation is -8.32%.

For the molecule `COc1ccc2c(c1)C(SCC(=O)NCc1ccccc1)CC(C)(C)O2` (centres undefined), the activation was 15.7%.

In the case of `COc1ccc(NS(=O)(=O)c2cc(NC(=O)CC(=O)c3ccc([N+](=O)[O-])cc3)ccc2C)cc1`, the activation is -11.2%.

For `COCCCNC(NC(=O)c1ccc(C)cc1)C(Cl)(Cl)Cl` (centres undefined), the activation is 15.8%.

Consider `COc1cc(N2C(=O)c3ccccc3C2=O)c(Cl)cc1C(=O)OCC(=O)N1CCOCC1`, for which the activation is -10.6%.

As for `NC(=O)c1ccc(N2CCOCC2)nc1`, the activation was -10.3%.

`Cc1c(C(=O)NCCCc2ccccc2)cccc1[N+](=O)[O-]`: the activation is 2.52%.

On to `COC(=O)c1cc(N2CCNCC2)nc2ccccc12`, for which the activation is 17%.

For the molecule `COC(=O)c1ccc(NC(=O)Nc2ccc(C)cc2)cc1`, the activation was 99.2% (active).

As to `CCOC(=O)Cc1cc(=O)[nH]c(/N=C(\N)Nc2ccc(OC)cc2)n1`, the activation was -5.89%.

Take `CN(Cc1ccccc1)C(=O)CCNC(=O)Cn1cnc2ccccc2c1=O`: the activation is 54.9% (active).

On to `Cc1ccc(NC(=O)C(=O)NCc2ccc(/C=N/NC(=O)c3c(C)nc4cc(C)ccn34)o2)cc1`, for which the activation was 12.4%.

With `O=C(NCC(O)c1ccc([N+](=O)[O-])cc1)C1CCCCC1` (centres undefined), the activation was -6.08%.

As for `CC(=O)c1cccc(NC(=O)Nc2ccc(C)cc2)c1`, the activation is 6.31%.

For the molecule `C=CCn1c(SCc2cccc(F)c2)nc2cc(C(=O)N3CCC(C(N)=O)CC3)ccc2c1=O`, the activation is 8.55%.

As to `CCSc1nnc(NC(=O)c2ccc(C)cc2)s1`, the activation is 31.6% (active).

`O=C(NC(=S)Nc1cccc2c(O)cccc12)c1cccc(Br)c1`: the activation was -15.3%.

For `CCCC1OC23CCCCC2C(C#N)(C#N)C1(C#N)C(=N)O3` (centres undefined), the activation was 7.5%.

Regarding `CN(C)CCCSc1ccccc1NC(=O)/C=C/c1ccccc1`, the activation is -11.2%.

On to `COc1cc(NC(=O)c2cccnc2SC)cc(OC)c1`, for which the activation was 6.08%.

Take `O=C(NC(Cc1c[nH]c2ccccc12)C(=O)N/N=C/c1ccc(Br)cc1)c1cccs1` (centres undefined): the activation is 17.2%.

Regarding `COc1ccc2nc(NC(=O)NC3CCCCC3)sc2c1`, the activation was 42.1% (active).

Regarding `CS(=O)(=O)NCc1ccc(C(=O)NCc2ccccc2)cc1`, the activation is 10.7%.

Regarding `O=C(CN1CCN(Cc2ccccc2)CC1)NC(c1ccccc1)c1ccccc1`, the activation was -14%.

Turning to `COc1ccccc1OCCNCC(O)COc1cccc2[nH]c3ccccc3c12` (centres undefined), the activation was 99.4% (active) and 97.9% (active).

With `CCCCC(=O)Nc1cc(C)c2c(=O)oc3ccccc3c2n1`, the activation was 1.67%.

For `COC(=O)c1ccc(CSc2nncn2N)cc1`, the activation was 2.75%.

Turning to `CN(C)S(=O)(=O)c1ccc(NC(=O)COC(=O)Cn2[nH]c(=O)c3ccccc3c2=O)cc1`, the activation was -2.17%.

Regarding `NC(=O)C1(N2CCCCC2)CCN(C(=O)c2ccc(C#Cc3ccccc3)o2)CC1`, the activation is 66.2% (active).

As to `COc1ccccc1N1CCN(C(=O)CSc2ncnc3c2cnn3-c2ccc(C)c(C)c2)CC1`, the activation is -4.38%.

On to `O=C1CCCC(O)=C1N=Nc1ccc(S(=O)(=O)N2CCOCC2)cc1`, for which the activation was 4.38%.

For `Cc1nc2ccccc2c(C)c1C(=O)c1ccc(F)cc1`, the activation was -11.5%.

Turning to `O=C(NC(Nc1nc2ccc([N+](=O)[O-])cc2s1)(C(F)(F)F)C(F)(F)F)c1ccccc1`, the activation is 61.7% (active).

Turning to `Cc1ccc(NC(=O)CC(=O)Nc2ccc(C)cc2)cc1`, the activation was -4.26%.
